Measured values reported in PubChem BioAssay (NCI).
“And” between values parts separate entries of the source, which are not always exact repeats. Equal entries are not always repeated. About 83,000 compounds went through this panel and 20% of them were active in at least one assay; those are over-represented in the sample as a whole.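 Note: values are percent growth. 100 is the growth of untreated cells, values between 100 and 0 indicate rising inhibition; between -100 and 0 indicates cell death.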 The source made the active and inactive calls.

How the values were obtained:
Experiment in all cases: NCI-60 one-dose screen, 48 h (100 = growth as untreated, 0 = no growth, -100 = all killed)
NCI-H23 lung = system: NCI-H23 lung
Procedure: Growth inhibition of the NCI-H23 human Non-Small Cell Lung tumor cell line is measured as a screen for anti-cancer activity. Cells are grown in 96 well plates and exposed to the test compound for 48 hours. Compounds are tested at a single concentration, which is 10^-5 M for most compounds. The reported endpoint is percent growth (GI% or GIPRCNT), where numbers from 0 - 100% represent growth inhibition, and numbers from -100% - 0 represent cell death. For example, a value of 40 represents 60% growth inhibition. A value of 0 means no net growth occurred over the course of the experiment. A value of -40 indicates 40% of cells at the beginning of the experiment died by the end of the experiment. A value of -100 means all cells are dead at the end of the experiment.
NCI-60 Human Tumor Cell Lines Screen was performed using the standard one-dose NCI protocol, which is described in more detail at https://dtp.cancer.gov/discovery_development/nci-60/default.htm.
Compounds with GIPRCNT values below 10 were considered active. Activity score was based on GIPRCNT using the following formula: […]
Score is 0 for GIPRCNT values of 100 or above, 50 for GIPRCNT values of 0, and 100 for GIPRCNT values of -100.

NCI-H226 lung = system: NCI-H226 lung
NCI-H322M lung = system: NCI-H322M lung
HOP-62 NSCLC = system: HOP-62 NSCLC
NCI-H460 lung = system: NCI-H460 lung
HOP-92 NSCLC = system: HOP-92 NSCLC
NCI-H522 lung = system: NCI-H522 lung
A549/ATCC NSCLC = system: A549/ATCC NSCLC
786-0 renal = system: 786-0 renal
COLO 205 colon = system: COLO 205 colon
DU-145 prostate = system: DU-145 prostate
K-562 leukemia = system: K-562 leukemia
MALME-3M melanoma = system: MALME-3M melanoma
MDA-MB-231 breast = system: MDA-MB-231 breast
RXF 393 renal = system: RXF 393 renal
SF-268 CNS = system: SF-268 CNS
SF-295 CNS = system: SF-295 CNS
SF-539 CNS = system: SF-539 CNS
UACC-257 melanoma = system: UACC-257 melanoma
M14 melanoma = conditions: 10 µM

Measured: growth

CC/C(=C(\c1ccccc1)c1ccc(OCCN(C)C)cc1)c1ccccc1
active: NCI-H23 lung; 12.5 µM -47.7% | HOP-62 NSCLC; 12.5 µM -91.2% | NCI-H460 lung; 10 µM 2.39% | NCI-H460 lung; 12.5 µM -66.8% | HOP-92 NSCLC; 12.5 µM 9.65% | NCI-H522 lung; 12.5 µM -46.4% | A549/ATCC NSCLC; 12.5 µM -44.9% | 786-0 renal; 10 µM -41% | 786-0 renal; 12.5 µM -95.2% | COLO 205 colon; 10 µM -89% | COLO 205 colon; 12.5 µM -71.9% | DU-145 prostate; 12.5 µM 9.12% | K-562 leukemia; 10 µM 0.0322% | K-562 leukemia; 12.5 µM -38.6% | MALME-3M melanoma; 10 µM -67.5% | MALME-3M melanoma; 12.5 µM -95.7% | MDA-MB-231 breast; 12.5 µM -26.4% | RXF 393 renal; 10 µM -22.4% | RXF 393 renal; 12.5 µM -56.8% | SF-295 CNS; 12.5 µM -68% | SF-539 CNS; 12.5 µM -95.2% | UACC-257 melanoma; 10 µM -64.3% | UACC-257 melanoma; 12.5 µM -34.3% | M14 melanoma -75%
inactive: NCI-H23 lung; 10 µM 60.3% | NCI-H226 lung; 10 µM 92.5% | NCI-H226 lung; 12.5 µM 51.3% | NCI-H322M lung; 10 µM 76% | NCI-H322M lung; 12.5 µM 11.7% | HOP-62 NSCLC; 10 µM 43.1% | NCI-H522 lung; 10 µM 46.6% | A549/ATCC NSCLC; 10 µM 49.8% | DU-145 prostate; 10 µM 65.4% | MDA-MB-231 breast; 10 µM 45.2% | SF-268 CNS; 10 µM 56.7% | SF-268 CNS; 12.5 µM 32.4% | SF-295 CNS; 10 µM 40.2%

COc1ccc2sc3cccc(NCCN(C)C)c3c(=O)c2c1
18.6% (inactive) and -90.3% (active): MALME-3M melanoma; 10 µM
21.5% (inactive) and -76.7% (active): NCI-H460 lung; 10 µM
inactive: NCI-H23 lung; 10 µM 60.9% and 19.2% | NCI-H226 lung; 10 µM 59.2% and 13.7% | NCI-H322M lung; 10 µM 41.2% and 12.5% | DU-145 prostate; 10 µM 53.6% and 14.8% | SF-268 CNS; 10 µM 42.9% and 12.4%
59.1% (inactive) and -84.9% (active): M14 melanoma
25% (inactive) and -23.4% (active): A549/ATCC NSCLC; 10 µM
60% (inactive) and 1.78% (active): 786-0 renal; 10 µM
59.7% (inactive) and -15.9% (active): RXF 393 renal; 10 µM
48.4% (inactive) and -70.3% (active): HOP-62 NSCLC; 10 µM
active: NCI-H522 lung; 10 µM -20.9% | COLO 205 colon; 10 µM -17.3% and -81.8% | SF-295 CNS; 10 µM -16.7% and -31.7% | UACC-257 melanoma; 10 µM -83.3%
49.8% (inactive) and -8.1% (active): SF-539 CNS; 10 µM
42.1% (inactive) and -72.9% (active): MDA-MB-231 breast; 10 µM
17.2% (inactive) and -40.4% (active): K-562 leukemia; 10 µM
24.9% (inactive) and -9.03% (active): HOP-92 NSCLC; 10 µM

CC[C@@]1(O)C(=O)OCc2c1cc1n(c2=O)Cc2cc3c(CN(C)C)c(O)ccc3nc2-1
active: NCI-H23 lung; 10 µM -15.6% and 1.45% | NCI-H226 lung; 10 µM -48.3% and -34.1% | NCI-H322M lung; 10 µM 3.52% and -20.1% | HOP-62 NSCLC; 10 µM -7.57% and -9.48% | NCI-H460 lung; 10 µM 2.05% and -6.71% | NCI-H522 lung; 10 µM -57% | A549/ATCC NSCLC; 10 µM -30.7% and 4.5% | 786-0 renal; 10 µM 5.59% and -13.2% | COLO 205 colon; 10 µM 9.58% | DU-145 prostate; 10 µM -18% | K-562 leukemia; 10 µM -22.7% | MALME-3M melanoma; 10 µM -11% and -39.7% | SF-295 CNS; 10 µM -31.3% and -15% | SF-539 CNS; 10 µM -19% and -42.7% | UACC-257 melanoma; 10 µM -57.9% and 5.98% | M14 melanoma -7.26% and -31.9%
inactive: MDA-MB-231 breast; 10 µM 35.9% and 47.6%
-63.5% (active) and 11.3% (inactive): RXF 393 renal; 10 µM
6.03% (active) and 13.3% (inactive): SF-268 CNS; 10 µM

CN(Cc1cnc2nc(N)nc(N)c2n1)c1ccc(C(=O)N[C@@H](CCC(=O)O)C(=O)O)cc1
inactive: NCI-H23 lung; 2.5 µM 20.9% | NCI-H23 lung; 10 µM 31.7% | NCI-H226 lung; 2.5 µM 39.6% | NCI-H226 lung; 10 µM 35.1% | NCI-H322M lung; 2.5 µM 53.6% | NCI-H322M lung; 10 µM 52.6% | HOP-62 NSCLC; 2.5 µM 30.6% | HOP-62 NSCLC; 10 µM 32.1% | NCI-H460 lung; 2.5 µM 23.5% | NCI-H460 lung; 10 µM 20.7% | HOP-92 NSCLC; 2.5 µM 32.6% | HOP-92 NSCLC; 10 µM 25.1% | NCI-H522 lung; 2.5 µM 47% | NCI-H522 lung; 10 µM 35.3% | A549/ATCC NSCLC; 2.5 µM 31% | A549/ATCC NSCLC; 10 µM 22.8% | 786-0 renal; 2.5 µM 11.7% | 786-0 renal; 10 µM 12.3% | COLO 205 colon; 2.5 µM 50.5% | COLO 205 colon; 10 µM 44.1% | DU-145 prostate; 2.5 µM 31.8% | DU-145 prostate; 10 µM 39.6% | K-562 leukemia; 2.5 µM 23.8% | K-562 leukemia; 10 µM 23.3% | MALME-3M melanoma; 2.5 µM 61.6% | MALME-3M melanoma; 10 µM 62% | MDA-MB-231 breast; 2.5 µM 71.1% | MDA-MB-231 breast; 10 µM 59.9% | RXF 393 renal; 2.5 µM 18.7% | RXF 393 renal; 10 µM 13% | SF-268 CNS; 2.5 µM 36.8% | SF-268 CNS; 10 µM 25.1% | SF-295 CNS; 2.5 µM 18.4% | SF-295 CNS; 10 µM 19.7% | UACC-257 melanoma; 10 µM 12%
active: SF-539 CNS; 2.5 µM -3.25% | SF-539 CNS; 10 µM -0.266% | UACC-257 melanoma; 2.5 µM 9.31%
